Pol kappa inh-1 – qHTS for Inhibitors of Polymerase Kappa | purified Pol kappa, fluorescent DNA synthesis assay, 10 min | Potency, µM (doses to about 107 µM), actives largely listed as inhibitors | hit rate 0.53% among 400,000
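Enzyme at 10 nM met test compounds for 15 min at room temperature. Substrate addition (50 nM final) began the reaction, which was monitored by fluorescence at 0 and 10 min.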
POLB inh – qHTS Assay for Inhibitors of DNA Polymerase Beta. P06746. Pol beta primer extension/strand displacement, fluorescence kinetic. Potency, µM (doses to about 114 µM), usual class: inhibitors. hit rate 1.3% among 340,000. AID 485314, 2010
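Preincubation: enzyme (10 nM) with compound, 15 min, RT. Reaction: substrate added to 50 nM final. Reads: 0 and 10 min. Analysis: normalized, Hill fit.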
Pol iota inh – qHTS for Inhibitors of Polymerase Iota | Pol iota fluorescent replication assay, 10 min | Potency, µM (top dose mostly 115 µM), usual class: inhibitors | hit rate 1% among 390,000
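Pol iota at 10 nM preincubated 15 min with compounds at room temperature; reaction started with fluorescent substrate, 50 nM final. Fluorescence read kinetically at 0 and 10 min; buffer-only wells as negative control.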
Pol eta inh-1 – qHTS for Inhibitors of Polymerase Eta; DNA polymerase eta (Homo sapiens), Q9Y253; recombinant Pol eta, fluorescent DNA replication assay; Potency, µM (series often up to 114 µM), actives largely listed as inhibitors; hit rate 1.2% among 390,000
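Pol eta at 10 nM preincubated with compounds 15 min at room temperature; reaction started with fluorescent substrate (50 nM final) and read kinetically at 0 and 10 min.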
WRN helicase inh – qHTS for Inhibitors of WRN Helicase | Bifunctional 3'-5' exonuclease/ATP-dependent helicase WRN (Homo sapiens), Q14191 | AID 651768, 2012 | WRN helicase unwinding, fluorescent forked duplex, kinetic | hit rate 0.46% among 360,000 | Potency, µM (top dose mostly 114 µM), actives largely listed as inhibitors; note: nearly all actives have a fitted effect of over 55% in size
Target sequence (Q14191 whole entry, looked up): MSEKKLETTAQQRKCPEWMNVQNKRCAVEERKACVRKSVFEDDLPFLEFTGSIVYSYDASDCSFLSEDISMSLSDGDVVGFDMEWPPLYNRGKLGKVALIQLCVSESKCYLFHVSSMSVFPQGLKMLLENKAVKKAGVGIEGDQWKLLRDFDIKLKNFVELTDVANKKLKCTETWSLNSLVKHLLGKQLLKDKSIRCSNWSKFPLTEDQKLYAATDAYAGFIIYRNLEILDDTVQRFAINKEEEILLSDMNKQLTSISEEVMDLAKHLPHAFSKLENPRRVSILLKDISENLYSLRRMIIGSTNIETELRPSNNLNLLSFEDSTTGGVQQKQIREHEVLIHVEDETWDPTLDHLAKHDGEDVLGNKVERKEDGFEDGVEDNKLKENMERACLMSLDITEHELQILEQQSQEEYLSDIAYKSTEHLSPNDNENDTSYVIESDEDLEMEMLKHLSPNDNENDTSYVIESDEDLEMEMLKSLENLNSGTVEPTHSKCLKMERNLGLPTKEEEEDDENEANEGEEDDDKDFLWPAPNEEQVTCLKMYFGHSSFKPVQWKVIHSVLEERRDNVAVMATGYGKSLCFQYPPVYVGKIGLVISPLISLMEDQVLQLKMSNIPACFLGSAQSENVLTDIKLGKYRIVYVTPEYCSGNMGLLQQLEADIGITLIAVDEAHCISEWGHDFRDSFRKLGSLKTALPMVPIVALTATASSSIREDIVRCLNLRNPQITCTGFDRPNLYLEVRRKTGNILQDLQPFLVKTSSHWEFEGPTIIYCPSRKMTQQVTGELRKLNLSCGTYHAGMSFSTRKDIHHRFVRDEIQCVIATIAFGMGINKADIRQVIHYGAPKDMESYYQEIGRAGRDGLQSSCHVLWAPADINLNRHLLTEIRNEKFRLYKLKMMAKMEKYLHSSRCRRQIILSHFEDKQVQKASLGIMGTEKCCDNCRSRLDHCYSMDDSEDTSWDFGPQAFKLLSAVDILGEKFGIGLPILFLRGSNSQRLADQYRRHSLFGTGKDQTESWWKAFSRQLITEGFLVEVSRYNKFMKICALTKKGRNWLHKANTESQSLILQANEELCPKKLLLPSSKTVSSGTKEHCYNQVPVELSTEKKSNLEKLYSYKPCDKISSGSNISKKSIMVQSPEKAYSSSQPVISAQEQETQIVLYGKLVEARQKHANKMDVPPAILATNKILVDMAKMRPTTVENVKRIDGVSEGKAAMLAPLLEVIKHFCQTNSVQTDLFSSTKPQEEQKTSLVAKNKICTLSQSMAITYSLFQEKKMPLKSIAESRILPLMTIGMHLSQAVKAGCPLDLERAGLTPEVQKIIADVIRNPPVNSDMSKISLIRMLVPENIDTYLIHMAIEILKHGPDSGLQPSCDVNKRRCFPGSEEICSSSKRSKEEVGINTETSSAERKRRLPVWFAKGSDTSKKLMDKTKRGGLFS
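Enzyme (20 nM final) and test compound sit together 15 min at room temperature before substrate addition. Substrate is a single-forked duplex oligonucleotide (100 nM) labelled with fluorophore and quencher, with 2 mM ATP; helicase unwinding raises red fluorescence, read kinetically.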
FEN1 inh – qHTS Assay for the Inhibitors of Human Flap endonuclease 1 (FEN1) | P39748 | hit rate 0.35% among 390,000 | Potency, µM (top dose mostly 114 µM), actives largely listed as inhibitors | AID 588795, 2011 | Recombinant FEN1 flap cleavage, fluorescence, 15 min; note: nearly all actives have a fitted effect of over 65% in size
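FEN1 at 10 nM, compound pretreatment for 15 min (room temperature), 50 nM final substrate to initiate; endpoint reads at 0 and 15 min; DMSO-only plates used as vehicle background.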
Pol kappa inh-2 – qHTS for Inhibitors of Polymerase Kappa: Confirmatory Assay for Cherry-picked Compounds; shares compounds with Pol eta inh-1; AID 720501, 2013; purified Pol-kappa, fluorescent strand-displacement substrate; hit rate 76% among 920; Potency, µM, usual class: inhibitors
Pol eta inh-2 – qHTS for Inhibitors of Polymerase Eta: Confirmatory Assay for Cherry-picked Compounds; shares compounds with Pol eta inh-1; Pol eta primer extension, TAMRA/BHQ fluorescence, 10 min; Potency, µM, most hits filed as inhibitors; hit rate 64% among 2,600; AID 720502, 2013
Hits are given with their value; - = inactive; ? = inconclusive; . = no result given; [ ] = another dose, or the depositor's remark. Sampled rows, rich in hits. Any-hit rate of the full collection: about 2.4%. Calls come from the whole dose curve; as a rule, active = well fitted curve in the direction sought with a large enough effect; inconclusive = small, poorly fitted or top-dose-only effect, or another doubt; inactive = no such curve, though single readings can be large; an effect the other way counts as inactive or inconclusive.

SMILES | Pol kappa inh-1 | POLB inh | Pol iota inh | Pol eta inh-1 | WRN helicase inh | FEN1 inh | Pol eta inh-2 | others
Cc1c(C(=O)N2CCN(c3ccccn3)CC2)cccc1[N+](=O)[O-] | - | - | - | - | - | - | .
CN(C)c1ccc(/C=C/c2ccnc3ccccc23)cc1Br | - | . | - | . | . | - | .
CCOc1ccc(C(=O)c2cn(CC(=O)Nc3ccc(F)cc3)c3cc4c(cc3c2=O)OCO4)cc1 | - | - | - | - | . | - | .
CC(C)NS(=O)(=O)c1cc(C(F)(F)F)ccc1/C=C/C(=O)O | - | . | - | . | . | - | .
C=CCc1cccc2cc(C(=O)Nc3ccccc3C(=O)O)c(=O)oc12 | - | ? | ? | 45µM | ? | - | ?
CCOc1ccc(NC(=O)CSc2nnc(CC)c(CC)n2)cc1 | - | - | - | - | . | - | .
O=C(Nc1ccc(Br)cc1)c1ccc(-n2cnnn2)cc1 | - | - | ? | - | - | - | .
COc1ccc(C(CC(=O)N2CCOCC2)c2c(OC)cc(OC)c3c(-c4ccccc4)cc(=O)oc23)cc1 (stereo not drawn) | ? | 35µM | 71µM | 40µM | -[11.6 µM] | - | ?
O=C(Cn1c(=O)n(Cc2ccc(C(=O)NCc3ccc4c(c3)OCO4)cc2)c(=O)c2ccccc21)Nc1ccc(F)cc1F | - | 10µM | ? | 79µM | . | - | . | Pol kappa inh-2=?
CCc1ccc(-c2nn(CC(=O)NCc3ccccc3)c3c2cnc2ccc(C)cc23)cc1 | - | - | - | - | . | - | .
CS(=O)(=O)c1ccc(C(=O)Nc2nc(-c3ccco3)c(-c3ccco3)s2)cc1 | 3.2µM | . | 1.6µM | 5µM | 45µM | 56µM | 43
N=C(N)SCc1ncccc1O | - | - | 50µM | - | - | - | ?
CCN1CCc2c(sc(NC(=O)CSc3ccccc3)c2-c2nc3ccccc3s2)C1 | - | - | - | - | . | - | .
O=C(O)c1cccc(-c2ccc(/C=N/Nc3nn[nH]n3)o2)c1 | ? | ? | - | ? | - | - | 67.5
Nc1ccc(-c2c3ccc(=O)cc-3oc3cc(O)ccc23)cc1C(=O)O | 79µM | 45µM | 25µM | 20µM | ? | - | 30 | Pol kappa inh-2=15
CC(C)c1ccc(NS(=O)(=O)c2ccc3[nH]cc(C(=O)N4CCCC4)c(=O)c3c2)cc1 | ? | ? | 79.4µM | ? | . | - | 42.6
Cc1nn2c3c(cnc2c1-c1ccc(F)cc1)C(=O)CC(c1ccccc1)C3 (stereo not drawn) | - | - | - | - | . | - | .
CCOc1ccc(C2C(C(=O)Nc3ccccc3C)=C(C)Nc3nnnn32)cc1 (stereo not drawn) | - | - | - | - | . | - | .
COc1ccccc1NC(=O)COC(=O)c1ccc(S(=O)(=O)NCc2ccco2)cc1 | ? | ? | ? | ? | - | - | .
O=C(Cn1c(=O)nc(-c2ccccc2)c2ccccc21)NCCc1ccc(Cl)cc1 | - | - | - | - | . | - | .
CCNc1ncc2nc(-c3cccc(C#N)c3)c(=O)n(Cc3cccc(OC)c3)c2n1 | - | . | . | . | . | . | .
COc1cc(/C=N/Nc2ccccc2[N+](=O)[O-])ccc1OC(=O)c1ccccc1F | - | - | - | - | - | - | .
O=C(Nc1cccc(Br)c1)c1ccc2nc(N3C(=O)CCC3=O)sc2c1 | - | - | - | ? | ? | - | .
COc1ccccc1CNC(=O)Cn1c(=O)oc2cc(S(=O)(=O)NCc3ccccc3)ccc21 | - | - | - | - | . | - | .
CN=c1scc(-c2cccs2)n1/N=C/c1ccc(O)c(O)c1O | ? | 2.8µM | ? | ? | ? | 35µM | 76
SMILES | Pol kappa inh-1 | POLB inh | Pol iota inh | Pol eta inh-1 | WRN helicase inh | FEN1 inh | Pol eta inh-2 | others
O=C(c1cc(C(F)(F)F)cc(C(F)(F)F)c1)N1CCC[C@@]2(CCN(c3ccncc3)C2)C1 | - | . | . | . | . | . | .
O=C1N[C@@H]2[C@H](CCCCC(=O)Oc3ccc([N+](=O)[O-])cc3)SC[C@H]2N1 | - | . | . | . | . | . | .
O=C(CSc1nnc(SCc2ccccc2Cl)s1)N/N=C/c1c[nH]c2ccccc12 | - | - | - | ? | - | - | .
O=C(NCc1ccco1)c1ccccc1O | - | - | - | - | - | - | .
O=C(c1coc(=O)c(Br)c1)N1CCCc2ccccc21 | 32µM | 25µM | 16µM | 11µM | ? | ? | 38 | Pol kappa inh-2=42
O=C(O)/C=C\c1cc2c(cc1[N+](=O)[O-])OCO2 | - | - | - | - | - | - | .
COc1cc(/C=C/C(=O)O)cc(S(=O)(=O)NNC(=O)c2cc(C)oc2C)c1OC | ? | . | 22µM | 18µM | - | - | ?
Oc1c(Br)cc(/C=N/Nc2ccc(Cl)nn2)cc1Br | ? | 50.1µM | ? | 22.4µM | 44.7µM | ? | 84.9
Cc1nn(-c2ccccc2)c(C)c1/C=N/NC(=O)c1cc(-c2ccc(Cl)s2)[nH]n1 | - | - | - | - | - | - | .
CC(C)(C)c1ccc(C(=O)CCCN2CCC(OC(c3ccccc3)c3ccccc3)CC2)cc1 | - | . | . | . | . | . | .
CCOc1cc(CO)cc(Br)c1OCC(=O)O | - | . | ? | 16µM | ? | - | 85
CC1CCN(S(=O)(=O)c2ccc(NC(=O)Cc3cccs3)cc2)CC1 | ? | 14µM | ? | ? | ? | - | ?
Cn1c(=O)cnc2cnc(Nc3ccccc3)nc21 | - | . | . | . | . | . | .

Screening results (PubChem BioAssay)
